According to article PMC6212790, “How bacterial xenogeneic silencer rok distinguishes foreign from self DNA in its resident genome”:
Whole data set: some 33,000 sequences, median “e-score” near -0.038, cut for the highest 2% near 0.33. The sample as a whole holds a higher share of the highest values than the screen did.

Molecular target: T1, GST-Rok-C97-191 (Bacillus subtilis subsp. subtilis str. …, UniProt O34857 97-191)
T1 sequence: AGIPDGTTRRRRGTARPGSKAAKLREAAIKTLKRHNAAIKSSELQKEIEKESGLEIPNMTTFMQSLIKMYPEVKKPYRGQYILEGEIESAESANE
Experiment: protein binding microarray; Rok is a gene silencer of Bacillus subtilis; high values mean tight binding
Details: protein: recombinant; tags: GST (pTH5325, pDEST15-Magic modified); dsDNA, one strand shown
Procedure, shortened: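 Each has a 25-mer constant primer and a 35-mer variable part from a de Bruijn sequence of order 10, covering every non-palindromic 8-mer at least 32 times (palindromic 16). Preference for each 8-mer is given as a rank-based, unitless enrichment score (E-score). Its range runs from 0.5 (most favored) to −0.5 (most disfavored).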

Sequence | binding signal
GAATTATC | 0.23 E-score
CCATATTA | 0.121 E-score
TAGTCACA | 0.123 E-score
GATATTAA | 0.379 E-score
AAGTAGAG | 0.0923 E-score
CGTTATCA | 0.165 E-score
AAAATCTA | 0.339 E-score
GGTAGTAC | 0.268 E-score
GTAAAATA | 0.306 E-score
CCAGTTCG | -0.177 E-score
AAAGTACG | 0.192 E-score
CGTTTCTA | 0.369 E-score
CATTGCTA | 0.118 E-score
TGAAAGCA | 0.0344 E-score
AATAGTAC | 0.293 E-score
ATACTAAA | 0.39 E-score
GAACGTTC | 0.053 E-score
GAGCTCGA | 0.0407 E-score
CGGTAGAG | -0.0194 E-score
AGAACTAA | 0.259 E-score
CTAATTTA | 0.305 E-score
ATTATCTC | 0.0108 E-score

Sequence | binding signal
AATACTAT | 0.35 E-score
GATAGCGA | 0.0913 E-score
TCCTACCA | 0.273 E-score
AAAAAGAG | -0.0136 E-score
ACATATAA | 0.26 E-score
ATGGGGCC | -0.169 E-score
CTATAGTC | 0.122 E-score
ATACGACC | 0.00262 E-score
CCGTAGAA | 0.289 E-score
ACAAATAA | 0.246 E-score
ACTAGTAT | 0.409 E-score
GCGGGGAA | -0.189 E-score
CGAATTAG | 0.279 E-score
CCTCTTCA | -0.193 E-score
CTATAGTA | 0.371 E-score
GAAATACC | 0.289 E-score
ATCAGCTA | 0.165 E-score
ATATACCG | 0.384 E-score
AGATATCT | 0.355 E-score
TAATGTAA | 0.357 E-score
CTATTTAA | 0.14 E-score
CACTAATA | 0.33 E-score

Sequence | binding signal
CGTAACTA | 0.314 E-score
GTCTACTA | 0.29 E-score
CAGTTATA | 0.187 E-score
AGATTCTC | 0.00255 E-score
CAATCTAC | 0.395 E-score
CAACGAAA | 0.00998 E-score
TACCATAA | 0.354 E-score
ACGTACTC | 0.0226 E-score
ACGACTTA | 0.051 E-score
AAGCTTGC | -0.0667 E-score
TATGGAGA | 0.0429 E-score
AACTTCTA | 0.246 E-score
AGTACAAA | 0.342 E-score
CAATGTAA | -0.0287 E-score
AACAAATA | 0.24 E-score
TCAGCCGA | -0.0187 E-score
GAGGAAAA | -0.0709 E-score
GCGCCGGA | -0.0972 E-score
AGCTCGCA | -0.0853 E-score
ACTAATAG | 0.292 E-score
ATTACCTC | 0.136 E-score
CTGTCTCA | -0.118 E-score

Sequence | binding signal
AACTAGAT | 0.388 E-score
AATTTACT | 0.416 E-score
AATTCCTA | 0.155 E-score
AGTATCTC | 0.185 E-score
CTAATTAA | 0.275 E-score
AGTGTAGG | 0.0625 E-score
CTCTATTA | 0.246 E-score
GTACCCAA | -0.0765 E-score
AGAGTAGC | 0.0737 E-score
CCAGTGAC | -0.156 E-score
CATATTAC | 0.22 E-score
CTGCGTAC | -0.112 E-score
AGTAGTAT | 0.368 E-score
GAAACTCC | 0.0382 E-score
AATCTAAG | 0.234 E-score
AACTGCCC | -0.0946 E-score
GAACTACC | 0.367 E-score
AAATAGCT | 0.336 E-score
AATTAGTA | 0.408 E-score
TGCTGGAA | -0.107 E-score
CATATATA | 0.353 E-score
ATGATATG | 0.226 E-score

Sequence | binding signal
AACAACTT | 0.144 E-score
AAGCAAGC | -0.165 E-score
CAACTACA | 0.234 E-score
AGTTTGTC | 0.0866 E-score
GTGTTGTA | 0.158 E-score
AAAGATAA | 0.33 E-score
ATGCAGTC | -0.0482 E-score
CAACTAGC | 0.214 E-score
CTAAGCGA | -0.171 E-score
ACGTCCTG | -0.0421 E-score
AGGGTCGC | -0.122 E-score
AGCTAGTC | 0.104 E-score
ATTCGCGG | -0.0504 E-score
AATTGGTC | -0.0353 E-score
ACTACGCA | -0.0187 E-score
CTAACTCC | -0.00723 E-score
ATGGTCAA | 0.137 E-score
GTAAACTA | 0.364 E-score
ATTAAAAT | 0.218 E-score
ATTGCGCC | -0.134 E-score
CATTGTAC | 0.109 E-score
AACTTATC | 0.168 E-score
